Compound activity: PubChem BioAssay, National Center for Advancing Translational Sciences (NCATS)
RGS4 inh = blocks human RGS4-accelerated GTP hydrolysis; P49798; Transcreener GDP fluorescence polarization, RGS4-accelerated GTP hydrolysis; Potency, µM (titrated, usually from 114 µM), for the others: at the top dose activity change, negative = inhibition, most hits filed as inhibitors; 390,000 tested, 0.039% active; AID 504845; active = well fitted inhibition curve with a large enough effect; inconclusive = small, poorly fitted or top-dose-only effect; inactive = no such curve, though single readings can be large or run the other way; also: potency is read from the fitted curve at half-maximal effect; % is scaled to controls: 0 for no effect and ±100 for the full control effect; nearly all actives have a fitted effect of over 75% in size
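MLSMR compounds (23 nl, pin-transferred) preincubated 10 min at room temperature with a 500nM (2x) first reagent, then RGS4 at 900nM (2x) plus Transcreener GDP mix added; fluorescence polarization (620/688 nm) read before and after 90 min at 30 °C.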
D3 ag = agonists of human D3 dopamine receptor; AID 652048; D3R DiscoveRx beta-arrestin cells, luminescence, 90 min; max activation, %; 410,000 tested, 0.58% active; in the data active = max activation above about 30%; also: 0% is about no effect
Target sequence (P35462 whole entry, looked up): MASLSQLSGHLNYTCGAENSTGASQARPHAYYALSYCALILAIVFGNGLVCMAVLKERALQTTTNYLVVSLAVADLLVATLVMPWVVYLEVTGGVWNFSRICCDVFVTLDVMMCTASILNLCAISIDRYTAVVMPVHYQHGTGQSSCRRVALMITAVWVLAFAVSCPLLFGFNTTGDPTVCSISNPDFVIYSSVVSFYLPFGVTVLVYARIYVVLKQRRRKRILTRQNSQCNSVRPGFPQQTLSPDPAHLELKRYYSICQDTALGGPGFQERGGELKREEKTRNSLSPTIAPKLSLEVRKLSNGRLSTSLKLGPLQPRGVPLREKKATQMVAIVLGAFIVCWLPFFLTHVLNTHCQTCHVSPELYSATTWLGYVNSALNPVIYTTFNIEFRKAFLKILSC
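Agonist mode: compounds and dopamine controls were applied to plated cells for 90 min at 37 degrees C after an overnight attachment at 1500 cells/well. Luminescent read-out followed 30 - 60 minutes at room temperature with DiscoveRx detection reagent.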
uPA generation = inhibitors of cell surface uPA generation; cell surface uPA generation assay, qHTS; Potency, µM (top dose mostly 38.3 µM), inactives show top-dose activity change, negative = inhibition, most hits filed as inhibitors; 330,000 tested, 0.31% active; active = well fitted inhibition curve with a large enough effect; inconclusive = small, poorly fitted or top-dose-only effect; inactive = no such curve, though single readings can be large or run the other way; tested in mouse RAW 264.7 cells; also: potency is read from the fitted curve at half-maximal effect; % is scaled to controls: 0 for no effect and ±100 for the full control effect; nearly all actives have a fitted effect of over 55% in size
D3 antag = D3 dopamine receptor (human) antagonism; 360,000 tested, 2.5% active; D3R cells, DiscoveRx beta-arrestin luminescence, antagonist mode; active compounds read low; max response, negative = inhibition, %; AID 652054; P35462; in the data active = max response below about -50%; inconclusive = no clear call, values can overlap the other calls; also: % is scaled to controls: 0 for no effect and ±100 for the full control effect
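Cells expressing the human receptor were seeded at 1500 cells/well, incubated overnight at 37 degrees C in 5% CO2, then exposed to library compounds with dopamine controls for 90 minutes at 37 degrees C before luminescent detection.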
Starred values were filed as active, the others as inactive; ? = inconclusive; · = no result shown; ! = a repeat was not active; [ ] = remark or other dose. Shown are actives, neighbours in structure and some others; about 3.1% of the full set was active somewhere.

SMILES	RGS4 inh	D3 ag	uPA generation	D3 antag
COc1ccc(Cl)cc1N1C(=O)C2CCCN2C1c1sccc1C (configuration not stated)	-17.9%[56.9 µM]	-2.2	1.7%	-63.4*
O=C(O)c1ccccc1S(=O)(=O)Cc1ccccc1	25.2%	-10.1	8.0%	-19.5
O=C(CCc1ccccc1)N(Cc1cccnc1)c1nc2c(F)cc(F)cc2s1	-4.6%	-2.8	·	·
COc1ccc2[nH]c(C)c(C(=O)CN3CCN(C/C=C/c4ccccc4)CC3)c2c1	-6.8%	1.9	-1.5%	-57.4*
Nc1ccc(C(=O)N/N=C\c2cc(N=Nc3cccc4ccccc34)ccc2O)cc1	-28.4%	-3.3	-13.3%	-94.9*
COC[C@H](c1ccc(C(F)(F)F)cc1)N1CCN(C2(C)CCN(C(=O)c3c(C)ncnc3C)CC2)C[C@H]1C	·	12.7	·	·
Cc1ccccc1C(=O)c1cccn1CC(=O)NCCCN1CCc2ccccc2C1	26.4%	-10.1	-8.0%	-50.8*
CCCOC(=O)C[N+](C)(C)CCOC1CC2CCC1(C)C2(C)C (configuration not stated)	21.2%	-11.7	-7.0%	-8.3
Cc1ccc(NC(=O)c2nc[nH]c2C(=O)NCCCCNC(=O)c2[nH]cnc2C(=O)Nc2ccc(C)cc2)cc1	10.6%	42.4*	15.3%	145.8
Cc1cc(C)c2c(CC(=O)NCCc3ccccc3)coc2c1	17.5%	34.3*	1.2%	-4.9
O=C(CSc1nnc2scc(-c3ccc(Cl)cc3)n12)Nc1cccc(C(F)(F)F)c1	3.3%	-20.5	·	·
O=C1CC(c2ccc(Cl)cc2)CC(=O)C1CS(=O)(=O)c1ccccc1 (configuration not stated)	-50.6%	-12.9	6.6%	?
CCc1nnc(NC(=O)c2ccc(S(=O)(=O)N(C)Cc3ccccc3)cc2)o1	44.1%	-0.6	?	-1.0
CCOc1ccc(CCNC(=O)c2cc3c(-c4cccc(OC)c4)nn(C)c3s2)cc1OCC	-7.6%	15.7	·	·
CC(C)Oc1cc2ccccc2cc1CNC[C@H]1O[C@@H](n2cnc3c(N)ncnc32)[C@H](O)[C@@H]1O	21.5%	11.6	-8.0%	28.8
COc1ccc(C2=Nc3ccc(C)cc3C(c3ccccc3)N2CC(=O)NN)cc1 (configuration not stated)	-18.3%	-31.2	-5.0%	-105.2*
CC(CCN1CCC(CN2C(=S)NCC2Cc2ccccc2)CC1)c1ccccc1 (configuration not stated)	7.5%	-41.0	-8.5%	-62.8*
Cc1c(C(=O)Nc2ccc(F)cc2F)oc2ccc3c(c12)C(=O)CC(C)(C)O3	19.2%	8.2	·	·
O=C(c1nnsc1S(=O)(=O)c1ccc(Cl)cc1)N1CCOCC1	-17.8%	-8.1	-14.4%	?
O=C(Nc1cccc2cccnc12)c1csc([C@@H]2O[C@H](CO)[C@H](O)[C@H](O)[C@H]2O)n1	·	-21.2	·	-116.9*
Cc1ccc(F)cc1-c1cc(C(=O)NCc2cc(C(F)(F)F)cc(C(F)(F)F)c2)[nH]n1	·	-13.3	·	-69.8*
CCOC(=O)N=S(N)(=O)c1ccc(Cl)cc1 (configuration not stated)	4.1%[11.4 µM]	-0.9	1.5%	-22.2
Cc1ccc(NC(=O)C2CCC(CNS(=O)(=O)c3ccc4c(c3)CCCC(=O)N4)CC2)c(C)c1 (configuration not stated)	-5.8%	6.4	·	·
Cn1c(=O)[nH]c(=O)c2c1nc(SCCN1CCOCC1)n2Cc1ccccc1	-10.6%	-10.8	0.4%	-69.9*
Cc1ccc(NC(=O)C2=C(c3ccccc3)S(=O)(=O)CCS2(=O)=O)cc1	?	-22.5	2.5%	-71.3*
SMILES	RGS4 inh	D3 ag	uPA generation	D3 antag
COCCCNCCCOc1ccc(C)cc1Br	-7.8%	-19.6	3.1%	-73.3*
Cc1c(NS(C)(=O)=O)cccc1-c1nc2cccnc2s1	-19.2%	1.0	5.9%	-50.7*
CCN(CC)c1cc2c(cc1F)c(=O)c(S(=O)(=O)c1ccccc1)cn2Cc1ccccc1	-16.8%	11.1	·	·
COc1ccc(OC)c(S(=O)(=O)N2Cc3ccccc3CC2C(=O)Nc2ccc(C(C)=O)cc2)c1 (configuration not stated)	-34.5%	1.4	·	·
COc1ccccc1OCC(O)CO (configuration not stated)	9.2%	82.9*!	2.3%	4.8
c1ccc2[nH]c(-c3ccncc3)nc2c1	-39.6%	2.5	-0.6%	1.8
